Experiment [1] can be described thus: inhibitors of TNFa-induced NFkB p65 translocation, primary screen, imaging, HUVEC, MLSMR starter and 10KST1 sets (AID 438;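 active = inhibition above 20% together with a positive visual image hit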;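 also: compound added about 3h40 before a 20 min TNFalpha stimulation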;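 as to inhibition: signal is the nuclear over cytoplasmic p65 intensity ratio per well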). The note with it: HUVEC TNFa-induced p65 nuclear translocation; cell count: measured here: nuclei count (cytotoxicity indicator), at 2.08 µM; inhibition: at 2 µM, stronger effect = higher value, 0% TNFa-plus-vehicle, 100% no-TNFa wells.
Experiment [2] can be described thus: inhibitors of mutant huntingtin aggregation, primary screen, imaging, exon1htt(103Q)mCFP cells, high-content imaging (AID 483;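 active = visual image review flags a hit and inhibition of aggregation exceeds 20%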;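 also: compound exposure lasted 3 days before fixation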;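 as to nuclei count: percent of the per-plate median nuclei count of sample wells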). The note with it: exon1htt(103Q)mCFP cell line, aggregate imaging, at 2 µM; inhibition of aggregation: stronger effect = higher value; nuclei count: measured here: cell count, toxicity.
Experiment [3] can be described thus: inhibitors of E-selectin induction by TNFa, primary screen, imaging, HUVEC, immunofluorescence, MLSMR starter and 10KST1 sets (AID 487;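 active = visually confirmed hit in the image check and inhibition above 20%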;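 as to inhibition: signal is fraction of cell area covered by stained E-selectin grains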;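 as to nuclei count: 100% = median nuclei count of all wells on the same plate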). As to conditions: HUVEC TNFalpha-induced E-selectin immunofluorescence imaging, at 2 µM; inhibition: stronger effect = higher value; nuclei count: measured here: cell number, toxicity.
In experiment [4] the target is Voltage-gated potassium channel subunit beta-2 (Rattus norvegicus) (UniProt P62483). The experiment in a line: KvBeta enzyme negative modulators, primary screen, biochemical, NADPH fluorescence (AID 622;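 active = fluorescence slope higher than the sample average by over 3 SD, cut at about -0.22 in these data, passing the limit was not always enough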;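 also: slope of raw intensity against log time taken from 70 to 1610 s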). The note with it: recombinant KvBeta, 4-cyanobenzaldehyde reduction, at 10 µM, stronger effect = higher value.
Chain of Voltage-gated potassium channel subunit beta-2 (Rattus norvegicus) (P62483 whole entry, looked up): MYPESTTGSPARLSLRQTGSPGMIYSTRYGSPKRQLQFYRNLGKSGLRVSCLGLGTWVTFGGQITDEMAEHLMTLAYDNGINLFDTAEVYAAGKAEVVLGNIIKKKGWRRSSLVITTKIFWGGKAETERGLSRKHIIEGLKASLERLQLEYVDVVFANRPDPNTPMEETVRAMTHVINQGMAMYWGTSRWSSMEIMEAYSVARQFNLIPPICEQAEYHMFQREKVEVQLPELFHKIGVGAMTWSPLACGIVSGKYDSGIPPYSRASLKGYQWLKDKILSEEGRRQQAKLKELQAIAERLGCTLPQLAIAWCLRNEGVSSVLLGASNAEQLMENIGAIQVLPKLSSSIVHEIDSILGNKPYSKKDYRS
For experiment [5] the target is unchanged. In words: KvBeta positive modulators, primary screen, biochemical, NADPH fluorescence (AID 623).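 Also: fluorescence intensity change per second fitted from 20 to 320 s.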 The note with it: Recombinant KvBeta, NADPH fluorescence decrease slope, 10 min; at 10 µM; stronger effect = lower value.
Experiment [6] deals with Alpha-2C adrenergic receptor (Homo sapiens) (UniProt P18825). The experiment in a line: modulators of alpha2C/GIRK thallium flux, primary screen, cell-based, HEK293 alpha2C/GIRK1/2 (AID 624;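 active = fluorescence slope after compound addition differing from the mean of all screened samples at 99.7% confidence, in either direction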;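 also: slope of fluorescence ratio to pre-addition baseline per second over 15 to 24 s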). As to conditions: thallium flux BTC fluorescence, at 10 µM, actives lie on both sides.
Chain of Alpha-2C adrenergic receptor (Homo sapiens) (P18825 whole entry, looked up): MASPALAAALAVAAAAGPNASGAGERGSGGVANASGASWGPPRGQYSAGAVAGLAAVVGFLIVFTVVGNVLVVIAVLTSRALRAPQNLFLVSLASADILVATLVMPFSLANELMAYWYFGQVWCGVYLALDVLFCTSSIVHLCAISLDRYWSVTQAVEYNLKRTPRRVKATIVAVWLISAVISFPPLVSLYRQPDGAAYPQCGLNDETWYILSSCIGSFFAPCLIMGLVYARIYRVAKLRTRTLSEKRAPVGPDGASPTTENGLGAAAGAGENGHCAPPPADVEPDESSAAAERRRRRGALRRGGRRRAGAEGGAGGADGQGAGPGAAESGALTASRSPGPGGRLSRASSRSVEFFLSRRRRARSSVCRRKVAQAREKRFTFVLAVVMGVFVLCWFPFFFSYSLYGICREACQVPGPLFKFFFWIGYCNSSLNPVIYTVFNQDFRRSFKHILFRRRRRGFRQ
Experiment [7] can be described thus: inhibitors of Sendai virus-induced IRF3 signaling, primary screen, TLR/RLR signaling modifier project, cell-based, Sendai virus stimulus, luciferase, 10K MLSCN set (AID 602276;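 active = inhibition at or above 50% at 10 µM; inactive = inhibition below 50%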;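 also: firefly luciferase from ISG56 promoter only with Renilla not read in this screen; 0% = Sendai virus plus DMSO and 100% = medium plus DMSO without virus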). The note with it: HEK293 RL24 IRF3 luciferase reporter, at 10 µM, stronger effect = higher value.
Experiment [8] in a line: inhibitors of poly I:C-induced TLR3 signaling, primary screen, cell-based, poly I:C stimulus, luciferase, 10K MLSCN set (AID 602277;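 active = inhibition of the reporter signal at or above 50%; inactive = inhibition below 50%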). As to conditions: HEK293-TLR3 RL24 IRF3 luciferase reporter, at 10 µM, stronger effect = higher value.

Activity calls are given as the source filed them.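 The calls were made as follows, unless noted: active = NADPH fluorescence slope more negative than the mean of all samples by about 3 SD, 99.7% confidence; inactive = the rest.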

For the compound `Cn1c(C(=O)NCCCN2CCCCCC2)cc2c(=O)n(C)c3ccccc3c21`, the cell count in experiment [1] came to 653. The inhibition in experiment [1] was 5.5% (inactive); in experiment [3], -33.1% (inactive); in experiment [7] it was 72.2% (active); in experiment [8], 79% (active). For the same compound, in experiment [2], the inhibition of aggregation was -31.5% (inactive). Besides, the figures for the nuclei count in experiment [2] and in experiment [3] were 76.6% and 101%, respectively. Moreover, the fluorescence slope in experiment [4] is -0.639 (inactive). The NADPH fluorescence slope in experiment [5] is -4.1e-06 (inactive). Also, the slope in experiment [6] was 0.00675 (inactive).
On to `COc1ccc(N2CCN(C(=O)Cc3ccc(-n4c(=O)[nH]c5ccccc5c4=O)cc3)CC2)cc1`, for which, in experiment [1], the cell count is 660. The inhibition in experiment [1] was -5.8% (inactive); in experiment [3], -103% (inactive); in experiment [7], 7.13% (inactive); in experiment [8], -1.38% (inactive). Further, the inhibition of aggregation in experiment [2] was -41.3% (inactive). Further, the nuclei count in experiment [2] is 96.7%; in experiment [3] it was 103%. For the same compound, in experiment [4], the fluorescence slope is -0.483 (inactive). Moreover, in experiment [5], the NADPH fluorescence slope was 1.9e-05 (inactive). In addition, in experiment [6], the slope was 0.00662 (inactive).
`COc1ccc(OC)c(NC(=O)CCN2CCC(C)CC2)c1`: in experiment [1], the cell count was determined as 446. Moreover, the inhibition in experiment [1] was -6.2% (inactive); in experiment [3] it was -120% (inactive); in experiment [7], -15.8% (inactive); in experiment [8], -0.553% (inactive). In experiment [2], the inhibition of aggregation is 15.7% (inactive). The nuclei count was determined as 101% in experiment [2] and 220% in experiment [3]. Further, the fluorescence slope in experiment [4] is -0.59 (inactive). Also, the NADPH fluorescence slope in experiment [5] was -3.6e-05 (inactive). Further, the slope in experiment [6] is 0.00565 (inactive).
On to `O=C(NCCC1=CCCCC1)c1cc2c(s1)CS(=O)(=O)C2`, for which the cell count in experiment [1] was determined as 610. In addition, the inhibition in experiment [1] was 6% (inactive); in experiment [3], 31% (inactive); in experiment [7], -7.34% (inactive); in experiment [8], -9.88% (inactive). The inhibition of aggregation in experiment [2] was -19.3% (inactive). Further, the results for the nuclei count in experiment [2] and in experiment [3] were 102% and 94.9%, respectively. Also, the fluorescence slope in experiment [4] is -0.433 (inactive). In addition, the NADPH fluorescence slope in experiment [5] was -0.000138 (inactive). Moreover, the slope in experiment [6] is 0.00559 (inactive).
Turning to `O=C(OCn1nnc2ccccc2c1=O)c1cc2ccccc2o1`, the cell count in experiment [1] was determined as 544. The inhibition in experiment [1] is -3.9% (inactive); in experiment [3] it was -10.4% (inactive); in experiment [7] it was -2.91% (inactive); in experiment [8], 27.7% (inactive). Moreover, the inhibition of aggregation in experiment [2] was 19.5% (inactive). The nuclei count in experiment [2] was 76.7%; in experiment [3], 90.4%. Further, in experiment [4], the fluorescence slope was -0.447 (inactive). Besides, the NADPH fluorescence slope in experiment [5] was -3.1e-05 (inactive). Moreover, the slope in experiment [6] is 0.00552 (inactive).
Consider `COC(=O)c1ccccc1NC1c2ccccc2C(=O)N1c1cccnc1` (centres undefined), for which, in experiment [1], the cell count was found to be 725. Further, the inhibition is -6.7% (inactive) in experiment [1], -26.4% (inactive) in experiment [3], 5.35% (inactive) in experiment [7] and 16.8% (inactive) in experiment [8]. Also, the inhibition of aggregation in experiment [2] is -10.5% (inactive). Besides, the nuclei count in experiment [2] was 100%; in experiment [3] it was 112%. The fluorescence slope in experiment [4] is -0.53 (inactive). Moreover, the NADPH fluorescence slope in experiment [5] is -4.7e-05 (inactive). Moreover, in experiment [6], the slope is 0.00566 (inactive).
For the compound `CCOc1ccc2[nH]c(=O)c(C(c3nnnn3CC3CCCO3)N3CCc4ccccc4C3)cc2c1` (centres undefined), in experiment [1], the cell count amounted to 702. Also, the inhibition was 12.9% (inactive) in experiment [1], -1.8% (inactive) in experiment [3], 20.7% (inactive) in experiment [7] and 31.2% (inactive) in experiment [8]. In addition, the inhibition of aggregation in experiment [2] was 3.6% (inactive). Also, the values for the nuclei count in experiment [2] and in experiment [3] were 69% and 119%, respectively. In experiment [4], the fluorescence slope is -0.598 (inactive). For the same compound, the NADPH fluorescence slope in experiment [5] was -8.5e-06 (inactive). Besides, the slope in experiment [6] was 0.00562 (inactive).
Regarding `CCCCCOC(=O)C1=C(C)N(C)C(=O)NC1c1cc(Br)c(O)c(OC)c1` (centres undefined), in experiment [1], the cell count turned out to be 563. The inhibition in experiment [1] was -9.9% (inactive); in experiment [3], 25.8% (inactive); in experiment [7], 1.53% (inactive); in experiment [8], 21.1% (inactive). Further, the inhibition of aggregation in experiment [2] is -39.7% (inactive). For the same compound, the nuclei count in experiment [2] and in experiment [3] was 105% each time. In addition, in experiment [4], the fluorescence slope is -0.624 (inactive). Moreover, the NADPH fluorescence slope in experiment [5] was 5.7e-06 (inactive). Moreover, the slope in experiment [6] is 0.0067 (inactive).
With `Nn1c(SCC(=O)Nc2ccc(F)cc2)nnc1-c1cccnc1`, the cell count in experiment [1] amounted to 74. The inhibition in experiment [1] was 55.5% (active); in experiment [3], -112% (inactive); in experiment [7], 12.6% (inactive); in experiment [8], 25.6% (inactive). For the same compound, the inhibition of aggregation in experiment [2] is -0.3% (inactive). For the same compound, the results for the nuclei count in experiment [2] and in experiment [3] were 111% and 108%, respectively. Further, the fluorescence slope in experiment [4] is -0.397 (inactive). The NADPH fluorescence slope in experiment [5] is -0.000146 (inactive). In experiment [6], the slope was 0.00484 (inactive).
For `CCOc1cc(C(=O)N(C)Cc2cc3cc(OC)ccc3[nH]c2=O)cc(OCC)c1OCC`, the cell count in experiment [1] was 394. Besides, the inhibition in experiment [1] is 4% (inactive); in experiment [3], -174% (inactive); in experiment [7] it was 15.8% (inactive); in experiment [8] it was 18.6% (inactive). Further, the inhibition of aggregation in experiment [2] is 18.6% (inactive). In addition, the nuclei count turned out to be 83.8% in experiment [2] and 211% in experiment [3]. For the same compound, in experiment [4], the fluorescence slope was -0.207 (inactive). Also, the NADPH fluorescence slope in experiment [5] was -1.5e-05 (inactive). Also, in experiment [6], the slope was 0.00515 (inactive).
As to `CCn1cc(SCC(=O)Nc2cc(C)on2)c2ccccc21`, in experiment [1], the cell count amounted to 760. The inhibition in experiment [1] is -15.1% (inactive); in experiment [3], 29.9% (inactive); in experiment [7], 26.7% (inactive); in experiment [8] it was 25.1% (inactive). The inhibition of aggregation in experiment [2] is -0.1% (inactive). Further, the results for the nuclei count in experiment [2] and in experiment [3] were 60.4% and 86.4%, respectively. Also, the fluorescence slope in experiment [4] was -0.494 (inactive). Besides, the NADPH fluorescence slope in experiment [5] is -2.7e-05 (inactive). The slope in experiment [6] is 0.00702 (inactive).
`O=C1CC(N2CCN(c3ccc(Cl)c(Cl)c3)CC2)C(=O)N1` (centres undefined): the cell count in experiment [1] stood at 361. Also, the inhibition in experiment [1] was 0.7% (inactive); in experiment [3], 25.6% (inactive); in experiment [7] it was -2.47% (inactive); in experiment [8] it was 20.7% (inactive). Moreover, the inhibition of aggregation in experiment [2] is -7.2% (inactive). In addition, the results for the nuclei count in experiment [2] and in experiment [3] were 87.1% and 98.6%, respectively. Moreover, the fluorescence slope in experiment [4] is -0.466 (inactive). The NADPH fluorescence slope in experiment [5] was -4.7e-05 (inactive). In addition, the slope in experiment [6] is 0.00625 (inactive).
In the case of `CC(=O)Nc1c(-c2ccc(F)cc2)nc2ccccn12`, in experiment [1], the cell count was found to be 516. Moreover, the inhibition in experiment [1] is -4.7% (inactive); in experiment [3], -6.5% (inactive); in experiment [7] it was 11.8% (inactive); in experiment [8] it was 4.82% (inactive). Further, in experiment [2], the inhibition of aggregation was 16.5% (inactive). For the same compound, the nuclei count in experiment [2] came to 104%; in experiment [3] it was 88%. In experiment [4], the fluorescence slope was -0.551 (inactive). For the same compound, in experiment [5], the NADPH fluorescence slope is 9e-06 (inactive). In addition, the slope in experiment [6] was 0.00637 (inactive).
For the compound `CN(C)c1ccc(/C(=N\O)c2ccccc2)cc1`, in experiment [1], the cell count stood at 429. The inhibition in experiment [1] is 1.2% (inactive); in experiment [3] it was 25.3% (inactive); in experiment [7], -24.9% (inactive); in experiment [8] it was -21.7% (inactive). Also, the inhibition of aggregation in experiment [2] was -6.9% (inactive). In addition, the figures for the nuclei count in experiment [2] and in experiment [3] were 93.6% and 103%, respectively. The fluorescence slope in experiment [4] was -0.465 (inactive). In addition, the NADPH fluorescence slope in experiment [5] was 1.6e-05 (inactive). Also, the slope in experiment [6] was 0.00326 (inactive).

By inhibition is commonly meant the relative decrease from the control value, in per cent.

These data come from PubChem BioAssay.
